Source: PubChem BioAssay
In the library only some 0.93% were active in any assay of this set; here they are far more common.
HIV TAR-Tat = HIV-1 TAR-Tat binding disruption | 100,000 compounds, 0.6% hits | z-score (concentration not given with the values) | AID 1259389 | HIV-1 TAR RNA, Tat peptide displacement FRET; hits give high values; active means z-score of 3 or more in at least 2 runs
CDC25B CDK2 inh = human CDC25B-CDK2/CyclinA binding inhibition; AID 1259370; P30305+P24941; HTRF CDC25B-CDK2/CyclinA binding, anti-His/anti-Flag; hits give high values; 94,000 compounds, 0.72% hits; z-score (no concentration beside the values); in the data active means z-score above about 3.2
The depositor's hits bear a star; x = no result given.

SMILES	HIV TAR-Tat	CDC25B CDK2 inh
Cc1ccccc1N1CSC2=C(C#N)C(c3cccs3)CC(=O)N2C1 (configuration not stated)	0.89	5.1*
COC(=O)c1cc2occc2n1CC(=O)NCCC1=CCCCC1	x	-0.45
CCNc1cc(N2CCN(C(=O)c3ccco3)CC2)c2noc3c2c1C(=O)c1ccccc1-3	2.6	-1.6
CCN(CC)c1ccc(NC(=O)CCc2c(C)nc3c4c(C)cc(C)nc4nn3c2C)c(C)c1	6.4*	-0.09
COc1ccc(NC2CCCCC2NS(=O)(=O)c2ccccc2)cc1 (configuration not stated)	3.1	-2.5
CCN(CC)c1c(S(=O)(=O)c2ccccc2)cnc2cc3c(cc12)OCCO3	-1.6	-1.9
N#CC1=C2SCN(Cc3ccco3)CN2C(=O)CC1c1ccc(Br)cc1 (configuration not stated)	2.1	-1.8
CCc1cc2c(=S)[nH]cnc2s1	x	-0.86
CN(C)c1cccc2c1c(NC(=O)c1cc(Cl)sc1Cl)nn2C	x	13*
CC1(C)CC(=O)C2=C(C1)OC(N)=C(C#N)C21CCCCC1	x	-2.1
COc1cc(CNCCSc2nnnn2C)cc(Br)c1OCc1ccc(F)cc1	1.5	1.4
CC1CCC(NC(=O)C2CCN(S(=O)(=O)c3ccc4[nH]c(=O)ccc4c3)CC2)CC1 (configuration not stated)	2.8	x
COc1ccc2cc(C(=O)Nc3ccc(Cl)cc3)sc(=O)c2c1OC	6.4*	0.18
CCc1ccc(C2CC(=O)N3CN(c4ccccc4)CSC3=C2C#N)cc1 (configuration not stated)	-1.2	4.5*
COc1ccc(OC)c(NC(=O)NC(C)c2c(-n3cccc3)sc3c2CCCC3)c1 (configuration not stated)	-0.12	-5.1
O=C(O)c1ccccc1C(=O)Nc1ccc2c(c1)C(=O)c1ccccc1C2=O	x	7.8*
CCN(CC)c1ccc(Nc2nc(-c3sc(NC(C)=O)nc3C)cs2)cc1	0.82	-0.29
COCCn1c2c(c(=O)[nH]c1=O)C(c1ccc(SC)cc1)C1=C(N2)c2ccccc2C1=O (configuration not stated)	-1.5	-2.5
Cc1cc(N2C(=O)c3nccnc3C2=O)ccc1Br	1.8	-1.1
COc1ccc(CNc2nc3cc(OC)c(OC)cc3c3nc(-c4ccccc4)nn23)cc1	-0.4	-1.1
Cc1ccc2c(c1)N(CCO)/C(=C/c1sc3ccccc3[n+]1C)S2	-0.61	-1.5
COCCCN1CCn2c(nc3cc(NC(=O)NC4CCCCC4)ccc32)C1	-8.9	0.2
C=CCOc1c(Cl)cc(CNc2ccc3[nH]c(=O)[nH]c3c2)cc1OC	1.6	-0.61
COc1ccc([C@@H]2CC(=O)c3c(O)cc(O[C@@H]4O[C@H](CO)[C@@H](O)[C@H](O)[C@H]4OC4O[C@@H](C)[C@H](O)[C@@H](O)[C@H]4O)cc3O2)cc1O (some centres not stated)	4.4*	x
N#Cc1c(NC(=O)c2cc3ncc(Br)cn3n2)sc2c1CCCC2	7.3*	0.64
SMILES	HIV TAR-Tat	CDC25B CDK2 inh
CCS(=O)(=O)c1ccc(C(=O)Nc2sc3c(c2C(N)=O)CCC3)cc1	1.3	x
O=C1c2cccc3c(N4CCOCC4)ccc(c23)C(=O)N1c1cccc(O)c1	-7.6	-0.44
O=C(O)C1Cc2c([nH]c3ccccc23)CN1 (configuration not stated)	x	16*
Cn1ncc2c(NCc3ccc(F)cc3)nc(N3CCN(CCO)CC3)nc21	0.43	x
CC(C)c1ccc(-n2cc[nH]c(=O)c2=O)cc1	1.8	-1.1
CNC(=S)Nc1ccc(F)cc1	x	-1.5
COCCNc1cc(N2CCN(C(=O)c3ccco3)CC2)c2noc3c2c1C(=O)c1ccccc1-3	2.8	0.55
Cc1cc2c3c([nH]c2cc1S(=O)(=O)NCCCN1CCC(C)CC1)CC(C)(C)CC3=O	1.8	x
COC(=O)c1ccc2[nH]c3c(c2c1)CCCC3	x	-3
CC(C)(CC(=O)Nc1cccnc1)Sc1ccc(Cl)cc1	x	-0.94
O=c1c2nccnc2nc(SCc2cccc(Cl)c2)n1Cc1cccs1	2.3	x
CC(C)CC(=O)N[C@H](C(=O)N[C@H](C(=O)N[C@@H](CC(C)C)[C@@H](O)CC(=O)N[C@@H](C)C(=O)N[C@@H](CC(C)C)[C@@H](O)CC(=O)O)C(C)C)C(C)C	19*	x
CCc1ccc(-c2nc3ncccn3c2NCc2ccc(F)cc2)cc1	0.51	x
CN(C)CCNc1cc(N2CCOCC2)c2noc3c2c1C(=O)c1ccccc1-3	-1.4	-2
Cc1cc(-c2ccccc2)c2c(n1)sc1c(O)cc(=O)[nH]c12	-1.1	-1.6
COCCN1CCn2c(nc3cc(NC(=O)NC4CCCCC4)ccc32)C1	-0.33	7*
CCCN1CCN(c2cc(NCCCOCC)c3c4c(onc24)-c2ccccc2C3=O)CC1	6.3*	1.9
CCOc1cc(/C=c2/sc3nc4cc(C)c(C)cc4n3c2=O)cc(I)c1OC	x	-1.9
Cc1ccc(-c2csc3c2ncn2c(=O)n(CC(=O)Nc4ccc5c(c4)OCO5)nc32)cc1	-0.88	x
COCCNC(=O)Nc1ccc2snnc2c1	1.8	7.8*
